# High-throughput results (PubChem BioAssay)
# TDP1 inh: inhibitors of human tyrosyl-DNA phosphodiesterase TDP1; Q9NUW8; recombinant TDP1, AlphaScreen DNA substrate cleavage; Potency, µM (doses to about 130 µM), hits mostly inhibitors; 350,000 compounds, 0.28% hits; AID 485290; note: nearly all actives have a fitted effect of over 40% in size
# Target sequence (Q9NUW8 whole entry, looked up): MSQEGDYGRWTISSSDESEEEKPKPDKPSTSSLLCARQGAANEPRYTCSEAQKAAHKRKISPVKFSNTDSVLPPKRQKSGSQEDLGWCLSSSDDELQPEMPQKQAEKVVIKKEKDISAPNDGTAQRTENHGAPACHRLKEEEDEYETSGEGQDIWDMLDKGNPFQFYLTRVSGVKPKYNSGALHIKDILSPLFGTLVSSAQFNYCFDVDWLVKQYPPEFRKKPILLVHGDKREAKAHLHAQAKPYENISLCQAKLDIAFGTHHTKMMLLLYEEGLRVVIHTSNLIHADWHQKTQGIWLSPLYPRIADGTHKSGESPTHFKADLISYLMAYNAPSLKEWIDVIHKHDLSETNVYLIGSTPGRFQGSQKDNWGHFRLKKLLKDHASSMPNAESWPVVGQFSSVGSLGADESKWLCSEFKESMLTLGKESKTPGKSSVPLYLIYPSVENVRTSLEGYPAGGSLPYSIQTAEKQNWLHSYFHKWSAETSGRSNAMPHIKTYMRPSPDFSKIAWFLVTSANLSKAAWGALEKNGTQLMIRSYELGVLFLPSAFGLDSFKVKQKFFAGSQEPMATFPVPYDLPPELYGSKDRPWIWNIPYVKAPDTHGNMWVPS
#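 Signal: AlphaScreen proximity between streptavidin donor and anti-FITC acceptor beads on intact substrate. Reaction: Tdp1 1 nM, substrate 15 nM final, 5 min RT after 15 min compound preincubation.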
# HepG2 tox: HepG2 cytotoxicity, counter-screen for TGF-b inhibitors; HepG2 CAGA-GFP viability, ATP luminescence, 18 h; Potency, µM (titrated, usually from 46.1 µM), actives largely listed as cytotoxic; 410,000 compounds, 0.76% hits; AID 588856
#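 HepG2 CAGA-GFP cells (1000/well, DMEM with 1% FBS) received compound, then TGF-beta at 500 pg/mL final, and were incubated 18 hours at 37 degrees C. Viability was read by CellTiter-Glo luminescence. Media-only wells were set as complete cell-killing and DMSO as no toxicity.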
# TDP1 cell noCPT: qHTS for Inhibitors of human tyrosyl-DNA phosphodiesterase 1 (TDP1): qHTS in cells in absence of CPT; DT40 Tdp1-/- hTDP1 cells, no CPT, ATP luminescence, 48 h; Potency, µM (highest dose often 46.2 µM), most hits filed as inhibitors; 420,000 compounds, 15% hits; AID 686978, 2013; note: nearly all actives have a fitted effect of over 55% in size
#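 Seeded 400 DT40-hTDP1 cells/well (vehicle DMSO, no 20 nM CPT); pinned compounds; ≥48 hr at 37 °C; CellTiter-Glo luminescence as viability measure.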
# DT40 TDP1 CPT: DT40-hTDP1 cell growth loss with CPT | 420,000 compounds, 12% hits | AID 686979 | Potency, µM (top dose mostly 46.2 µM), hits mostly inhibitors | chicken DT40 Tdp1-/-;hTDP1 cells + 20 nM CPT, ATP luminescence, 48 h; note: nearly all actives have a fitted effect of over 55% in size
#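 Chicken DT40 Tdp1-/- cells stably complemented with human TDP1 were seeded at 400 cells/well in medium containing 20 nM camptothecin, exposed to pin-transferred compounds, and grown at 37 °C for at least 48 hr. Viability was read as ATP luminescence.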
# TGFb inhibitor: blocks TGF-b signaling; HepG2 CAGA-GFP TGF-b/SMAD3 reporter, GFP fluorescence, 18 h; TGF-beta stimulated, 500 pg/mL final; 410,000 compounds, 1.2% hits; Potency, µM (doses to about 46.1 µM), hits mostly inhibitors; AID 588855; note: nearly all actives have a fitted effect of over 65% in size
#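 Inhibition was scored as loss of TGF-beta-induced (500 pg/mL final, 18 hours, 37 degrees C) GFP in HEPG2 cells carrying a CAGA-GFP reporter, in DMEM with 1% FBS. Well GFP was summed per cell; Activity was normalised to unstimulated and stimulated DMSO wells, then concentration-response fitting.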
# IL1B secr inh: inhibitors of inflammasome signaling (IL-1 beta secretion) | activity change, % at 57.5 µM | THP-1 LPS/ATP IL-1B secretion, AlphaLISA, 16 h; stronger effect = lower value | 360,000 compounds, 4.7% hits; in the data active = activity change below about -50%; inconclusive = mostly about -30% to -49%
#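 THP-1 cells pretreated 1 hr with compounds (up to 57.5 uM final), then stimulated with LPS (250 ng/mL final) plus ATP (1.25 mM final); secreted IL-1B measured by AlphaLISA after 16 hr, decreased signal indicating inhibition.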
# Hits are given with their value; - = inactive; ? = inconclusive; . = no result given; ! = a repeat was not active. In the library only some 19% were active in any assay of this set; here they are far more common. Unless noted, calls come from the whole dose curve; as a rule, active = well fitted curve in the direction sought with a large enough effect; inconclusive = small, poorly fitted or top-dose-only effect, or another doubt; inactive = no such curve, though single readings can be large; an effect the other way counts as inactive or inconclusive.
SMILES,TDP1 inh,HepG2 tox,TDP1 cell noCPT,DT40 TDP1 CPT,TGFb inhibitor,IL1B secr inh
CCNC(=O)C1(C)CCCN1C(=O)c1ccc(C#N)cc1 (stereo not drawn),.,-,-,-,-,-
CN(C)C=Nc1ncc2c3ccccc3n(Cc3ccccc3)c2c1C#N,-,-,?,-,-,-
CN(C)c1ccc(/C=C/c2ccc3ncccc3c2)cc1,.,-,?,?,-,.
Cn1nc(C(F)(F)F)c(-c2cccc(C(F)(F)F)c2)c1NC(=O)c1ccco1,-,-,-,-,-,-
CCOCCCNCc1cn(-c2ccc(F)cc2F)nc1-c1ccccc1C,-,-,16.4µM,14.6µM,-,-76.9
CCOC(=O)c1c(CC(C)C)csc1NC(C)=O,-,-,-,-,?,-
CCN1C(=NCc2ccccc2)N[C@@H](c2ccccc2)[C@H](C(=O)OC)[C@H]1C,.,-,-,?,-,-
Cc1nn(-c2ccccc2)c2nc(C3CC3)cc(C(=O)NCc3ccccc3Cl)c12,-,-,23.1µM,?,-,.
CCNC(=O)C1(C)CCCN1Cc1cccc(C(F)(F)F)c1 (stereo not drawn),.,-,18µM,18µM,-,-
Cc1ccc(NC(=O)CN2C(=O)N/C(=C/c3cc(C)n(-c4ccc(C(=O)O)cc4)c3C)C2=O)cc1,.,-,-,-,-,-
COc1ccccc1CNc1cc(C)nc2nc(-c3ccc(C)cc3)nn12,-,-,.,.,-,.
Cc1ccccc1-c1nn(-c2ccc(F)cc2F)cc1CNCC(C)O (stereo not drawn),-,-,?,-,-,-
COc1ccc(Nc2nn(-c3ccc(OC(F)(F)F)cc3)nc2C(C)=O)cc1,-,-,-,-,-,.
CCN(Cc1ccccc1)C(=O)CN1C(=O)COc2ccc(S(=O)(=O)NC3CCCC3)cc21,-,-,?,16µM,-,-
O=C1c2cc(F)ccc2-n2c1nc1ccccc1c2=O,.,1.1µM,0.37µM,0.21µM,?,-
C[C@@H]1CC2(OC[C@]3(C)O[C@H]23)O[C@H]2C[C@@]3(C)[C@@H]4CC[C@H]5C(C)(C)C(O[C@@H]6OC[C@@H](O)[C@H](O)[C@H]6O)CC[C@@]56C[C@@]46CC[C@]3(C)[C@@H]12 (stereo partly drawn),-,.,.,.,.,.
CCCOC(=O)c1ccc(N)cc1,-,.,-,-,.,.
COc1ccccc1NC(=O)CN1C(=O)COc2ccc(S(=O)(=O)N3CCCCCC3)cc21,-,-,-,?,?,-
COc1ccc(C(=O)N2CCCC(C)(C(=O)NS(=O)(=O)C3CC3)C2)c(OC)c1 (stereo not drawn),.,-,3.7µM,2.1µM,-,-
CC1CC(=O)N(c2ccc(C(C)C)cc2)C(=O)C1,.,-,-,-,-,-
CN1CCN(c2ccc(C(CC(N)=O)NC(=O)Cc3cccc4ccccc34)cc2[N+](=O)[O-])CC1 (stereo not drawn),.,-,-,-,-,-
COc1cccc(C(=O)Nc2ccc3nc(N4CCOCC4)cc(C)c3c2)c1,-,-,21µM,16µM,-,-
CCOc1ccc(-c2nn(-c3ccccc3)cc2C2NC(=O)NC(C)=C2C(=O)OC(C)C)cc1C (stereo not drawn),.,-,?,?,?,.
O=C(CCn1c(=O)c2cccn2c2cccnc21)NCc1ccc(F)cc1,-,-,-,-,-,.
OCC1OC(c2ccc(O)cc2O)C(O)C1O (stereo not drawn),.,.,-,-,.,-
SMILES,TDP1 inh,HepG2 tox,TDP1 cell noCPT,DT40 TDP1 CPT,TGFb inhibitor,IL1B secr inh
CC(C)N(Cc1nccn1C)C(=O)c1cc(COc2ccc(F)cc2Cl)on1,-,-,?,15µM,-,-
Nc1c(C(=O)O)ccc2c1C(=O)c1ccccc1C2=O,-,-,?,-,-,-
CCc1ccc(C(=O)NNC(=O)OC)cc1,?,-,29µM,?,-,-
COc1cccc(NC(=O)CSc2nc3ccccc3c(=O)n2Cc2cccs2)c1,-,-,?,21µM,?,-
COc1ccc2[nH]c(C(=O)O)c(CCN3C(=O)c4cccc([N+](=O)[O-])c4C3=O)c2c1,44.7µM,-,-,-,-,-
CCC(C(=O)NCc1ccccc1Cl)n1c(=O)c2cccn2c2ccccc21 (stereo not drawn),-,-,?,?,?,.
OCCNc1nc(-c2ccccc2)nc2c1oc1ccccc12,-,-,?,?,-,-
CCC(=O)NC(c1cccs1)c1cc(Cl)c2cccnc2c1O (stereo not drawn),-,-,3.26µM,4.61µM,?,-
COc1cc(-c2nc(-c3ccccc3)c(-c3ccc(Br)cc3)[nH]2)cc(OC)c1O,.,-,?,?,13µM,.
COc1ccc(NC(=O)Cn2c(-c3ccccc3)cc(C(C)=O)c2C)c(OC)c1,-,-,-,-,-,-
CCc1ccccc1NC(=O)CN(c1ccccc1OC)S(=O)(=O)c1ccc(C)cc1,.,-,18µM,?,-,.
COc1ccc(S(=O)(=O)Nc2cc(SCC(=O)O)c(O)c3ccccc23)cc1,.,-,5.17µM,3.26µM,11.2µM,-58.7
Cc1cc(C)c(CN2CCN(CCCn3cnc(C(=O)Nc4ccc(C)c(C)c4)n3)CC2)c(C)c1,.,17.8µM,14.6µM,?,?,?
CC(=O)Nc1ccc(Oc2sc(C(=O)c3ccccc3)c(N)c2C#N)cc1,-,-,?,?,10µM,-60
CCOC(=O)c1c(C)[nH]c(C(=O)N2CCC(C(=O)OCC)CC2)c1C,-,-,-,-,-,-
Cc1cccc(C)c1OCc1cc(C(=O)N(Cc2c(C)nn(C)c2C)C2CC2)no1,-,-,8.2µM,13µM,?,?
Cc1ccccc1NC(=O)CSc1nnc(C)c2ccccc12,-,-,-,-,-,-68.7
